Here are results for 13 targets from the supplement of paper PMC10849652.

About 7,900 targets were measured; listed, in parts, are those with a hit and a random draw of the rest. About 0.6% of all pairs of compound and target were hits. Unmarked numbers belong to inactive results.

Holding throughout (assay): log2 fold change, soluble protein after heating vs DMSO (PISA); higher = thermal stabilisation; K562 cells, 10 uM, 30 min; active = over 0.2 and 3.5 SD of the protein, either way, in both replicates (recomputed)
Compound in assay [1]: CC1=C(C=C(C=C1)NC(=O)C2=CC(=CC=C2)N(C)C)NC(=O)C3=CC=C(C=C3)O
Summed up: (§1)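 K562 cells at 2×10^6 cells/mL were treated with 10 μM compound for 30 min. Aliquots were heated for 3 min across 48°C-58°C, pooled, and extracted in PBS with 0.5% NP-40 at 4°C; soluble protein was the supernatant after 21,000xg for 90 min. Soluble protein was quantified by TMTpro 16plex LC-MS/MS with channel sums equalised, and reported as log2 fold change in thermal stability against DMSO controls, with values from duplicates.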

Compound in assay [2]: CC1=NC(=CC=C1)C2=C(N=C(N2)C(C)(C)C)C3=CC4=NC=CN=C4C=C3
An outline of the steps:
as §1

Compound in assay [3]: CCCS(=O)(=O)Nc1ccc(F)c(C(=O)c2c[nH]c3ncc(-c4ccc(Cl)cc4)cc23)c1F [vemurafenib]
Summed up:
as §1

Compound in assay [4]: CCN(CCCOc1ccc2c(Nc3cc(CC(=O)Nc4cccc(F)c4)[nH]n3)ncnc2c1)CCOP(=O)(O)O [barasertib]
An outline of the steps: as §1

Compound in assay [5]: CN(C)CC(=O)Nc1ccc2[nH]c(=O)c3ccccc3c2c1
An outline of the steps: as §1

Compound in assay [6]: CN(CCOC1=CC=C(C=C1)C[C@H]2C(=O)NC(=O)S2)C3=CC=CC=N3 (racemic) [rosiglitazone]
An outline of the steps: as §1

Compound in assay [7]: CC1=C(C=C(C=C1)NC(=O)C2=CC(=CC=C2)C(C)(C)C#N)NC3=CC4=C(C=C3)N=CN(C4=O)C
Summed up: as §1

Compound in assay [8]: CCCCN(Cc1ccc(C(=O)NO)cc1)C(=O)Nc1ccccc1 [Nexturastat A]
Summed up: as §1

Compound in assay [9]: CCCc1cc(C)[nH]c(=O)c1CNC(=O)c1cc(-c2ccnc(N3CCN(C)CC3)c2)cc2c1cnn2C(C)C
Summed up:
as §1

Compound in assay [10]: CCN(CC)Cc1ccc2cc(COC(=O)Nc3ccc(C(=O)NO)cc3)ccc2c1 [givinostat]
Summed up: as §1

Compound in assay [11]: CC[C@@H]1C(=O)N(C)c2cnc(Nc3ccc(C(=O)NC4CCN(C)CC4)cc3OC)nc2N1C1CCCC1
An outline of the steps:
as §1

Compound in assay [12]: CC[C@H](C)N1C=C(C2=C(C=C(C=C21)C3=CN=C(C=C3)N4CCNCC4)C(=O)NCC5=C(C=C(NC5=O)C)C)C
Summed up:
as §1

Compound in assay [13]: CC[C@H](C)[C@@H](C(=O)N[C@@H]([C@@H](C)O)C(=O)N[C@@H](CC(C)C)C(=O)[C@]1(CO1)C)NC(=O)[C@H]([C@@H](C)CC)N(C)C(=O)C [epoxomicin]
Summed up:
as §1

Compound in assay [14]: CCn1c(C(=O)N(C2CC2)C2CC2)cc2c3c(ncn3C)c(Nc3cc(C)n(C)n3)nc21
An outline of the steps: as §1

Compound in assay [15]: CCn1cc(-c2ccnc3[nH]c(-c4cccc(CN(C)C)c4)cc23)c(-c2ccc(NC(=O)N(C)C)cc2)n1
Summed up:
as §1

Compound in assay [16]: CN1CCC(CNc2ccc3ncc(-c4cccc(OC(F)(F)F)c4)n3n2)CC1
Summed up:
as §1

Compound in assay [17]: CC1=CC=C(C=C1)SC2=C3C=C(SC3=CN=C2)C(=O)N
An outline of the steps:
as §1

Compound in assay [18]: CCCS(=O)(=O)Nc1ccc(F)c(C(=O)c2c[nH]c3ncc(Cl)cc23)c1F
Summed up: as §1

Compound in assay [19]: CC[C@@H]1C(=O)N(C)c2cnc(Nc3ccc(C(=O)N[C@H]4CC[C@H](N5CCN(CC6CC6)CC5)CC4)cc3OC)nc2N1C(C)C [volasertib]
An outline of the steps: as §1

Compound in assay [20]: CN1C2=C(C3=C1C(=O)N(N=C3)CC4=CC(=CC=C4)N)SC(=C2)S(=O)C
Summed up:
as §1

Chain of UniProt O15254 (O15254 whole entry, looked up): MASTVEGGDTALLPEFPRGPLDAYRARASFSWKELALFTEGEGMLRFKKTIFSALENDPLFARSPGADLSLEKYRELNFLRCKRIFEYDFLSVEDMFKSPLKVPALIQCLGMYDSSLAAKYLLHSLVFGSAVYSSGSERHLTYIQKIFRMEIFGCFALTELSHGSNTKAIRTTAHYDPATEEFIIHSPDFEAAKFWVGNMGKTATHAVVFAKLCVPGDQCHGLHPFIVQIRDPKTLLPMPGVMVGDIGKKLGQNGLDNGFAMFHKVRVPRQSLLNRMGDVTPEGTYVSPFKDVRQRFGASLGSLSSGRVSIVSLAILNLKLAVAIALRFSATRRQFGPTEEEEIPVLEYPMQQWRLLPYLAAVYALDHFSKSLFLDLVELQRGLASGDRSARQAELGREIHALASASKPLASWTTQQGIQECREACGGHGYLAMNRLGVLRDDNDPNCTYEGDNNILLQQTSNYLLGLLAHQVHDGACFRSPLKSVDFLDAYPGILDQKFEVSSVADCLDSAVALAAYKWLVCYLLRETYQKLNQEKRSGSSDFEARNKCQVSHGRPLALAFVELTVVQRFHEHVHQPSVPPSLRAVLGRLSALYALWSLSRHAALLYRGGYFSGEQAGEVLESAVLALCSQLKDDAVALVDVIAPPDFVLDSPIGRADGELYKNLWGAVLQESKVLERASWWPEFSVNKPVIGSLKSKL
Chain of UniProt Q8IUR7 (Q8IUR7 whole entry, looked up): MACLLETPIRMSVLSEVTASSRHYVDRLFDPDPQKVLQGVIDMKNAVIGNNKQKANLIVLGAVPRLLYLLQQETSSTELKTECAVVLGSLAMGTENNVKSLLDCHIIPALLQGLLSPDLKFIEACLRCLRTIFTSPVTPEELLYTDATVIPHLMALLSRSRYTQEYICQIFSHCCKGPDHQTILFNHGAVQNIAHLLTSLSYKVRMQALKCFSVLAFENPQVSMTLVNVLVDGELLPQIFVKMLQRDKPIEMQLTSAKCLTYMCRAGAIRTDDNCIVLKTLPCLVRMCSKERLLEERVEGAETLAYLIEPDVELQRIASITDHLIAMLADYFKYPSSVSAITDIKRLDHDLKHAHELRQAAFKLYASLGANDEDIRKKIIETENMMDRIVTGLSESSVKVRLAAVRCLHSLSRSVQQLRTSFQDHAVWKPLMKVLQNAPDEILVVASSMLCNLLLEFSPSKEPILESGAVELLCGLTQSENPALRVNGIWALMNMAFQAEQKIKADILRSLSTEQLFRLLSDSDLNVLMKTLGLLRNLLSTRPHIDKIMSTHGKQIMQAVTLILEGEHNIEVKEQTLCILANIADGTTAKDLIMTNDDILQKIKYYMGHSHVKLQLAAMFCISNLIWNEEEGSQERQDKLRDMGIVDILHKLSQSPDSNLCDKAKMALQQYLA
Chain of UniProt P35611 (P35611 whole entry, looked up): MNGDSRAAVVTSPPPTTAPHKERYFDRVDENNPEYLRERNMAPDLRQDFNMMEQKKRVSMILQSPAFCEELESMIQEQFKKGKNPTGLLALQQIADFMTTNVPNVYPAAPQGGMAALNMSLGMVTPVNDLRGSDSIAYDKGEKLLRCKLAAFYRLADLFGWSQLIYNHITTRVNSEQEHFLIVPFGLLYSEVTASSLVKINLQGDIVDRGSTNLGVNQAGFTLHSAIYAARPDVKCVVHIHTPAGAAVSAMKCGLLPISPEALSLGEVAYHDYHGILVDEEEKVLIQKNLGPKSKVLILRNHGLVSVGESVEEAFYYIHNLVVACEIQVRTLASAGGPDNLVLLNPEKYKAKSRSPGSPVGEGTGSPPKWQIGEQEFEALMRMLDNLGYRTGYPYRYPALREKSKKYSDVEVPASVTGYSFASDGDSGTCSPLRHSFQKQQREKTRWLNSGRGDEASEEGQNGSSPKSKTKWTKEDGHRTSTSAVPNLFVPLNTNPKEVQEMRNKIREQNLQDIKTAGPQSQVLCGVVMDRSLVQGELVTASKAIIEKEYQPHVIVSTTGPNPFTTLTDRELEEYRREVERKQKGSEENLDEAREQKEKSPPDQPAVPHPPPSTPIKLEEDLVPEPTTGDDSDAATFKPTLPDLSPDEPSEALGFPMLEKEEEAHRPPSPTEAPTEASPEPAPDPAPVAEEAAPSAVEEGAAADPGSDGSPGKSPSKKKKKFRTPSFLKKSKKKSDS
Chain of UniProt Q04771 (Q04771 whole entry, looked up): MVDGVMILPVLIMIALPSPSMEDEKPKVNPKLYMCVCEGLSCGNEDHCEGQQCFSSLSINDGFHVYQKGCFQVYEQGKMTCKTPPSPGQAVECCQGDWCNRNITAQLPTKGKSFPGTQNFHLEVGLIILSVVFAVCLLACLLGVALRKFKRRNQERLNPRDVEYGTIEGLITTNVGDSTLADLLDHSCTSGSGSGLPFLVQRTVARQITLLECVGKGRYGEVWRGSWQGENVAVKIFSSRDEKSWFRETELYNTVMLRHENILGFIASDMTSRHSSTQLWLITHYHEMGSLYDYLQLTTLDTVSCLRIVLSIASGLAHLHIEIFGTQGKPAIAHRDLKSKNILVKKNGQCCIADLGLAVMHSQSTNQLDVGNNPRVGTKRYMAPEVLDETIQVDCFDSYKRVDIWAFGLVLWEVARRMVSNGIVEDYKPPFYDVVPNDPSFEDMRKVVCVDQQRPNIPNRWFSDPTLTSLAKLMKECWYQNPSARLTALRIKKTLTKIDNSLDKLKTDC
Chain of UniProt Q96G97 (Q96G97 whole entry, looked up): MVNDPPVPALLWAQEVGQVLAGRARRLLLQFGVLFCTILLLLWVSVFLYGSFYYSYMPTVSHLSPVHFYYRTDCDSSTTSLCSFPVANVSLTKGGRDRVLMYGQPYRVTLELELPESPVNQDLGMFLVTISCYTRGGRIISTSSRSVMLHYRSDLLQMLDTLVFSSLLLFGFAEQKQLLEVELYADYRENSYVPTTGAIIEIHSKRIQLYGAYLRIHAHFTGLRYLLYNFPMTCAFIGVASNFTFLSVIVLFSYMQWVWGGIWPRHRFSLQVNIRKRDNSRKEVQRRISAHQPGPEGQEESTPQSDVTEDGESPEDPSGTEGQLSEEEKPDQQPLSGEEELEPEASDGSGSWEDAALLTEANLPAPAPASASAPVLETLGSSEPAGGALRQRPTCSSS
Chain of UniProt Q9H7T9 (Q9H7T9 whole entry, looked up): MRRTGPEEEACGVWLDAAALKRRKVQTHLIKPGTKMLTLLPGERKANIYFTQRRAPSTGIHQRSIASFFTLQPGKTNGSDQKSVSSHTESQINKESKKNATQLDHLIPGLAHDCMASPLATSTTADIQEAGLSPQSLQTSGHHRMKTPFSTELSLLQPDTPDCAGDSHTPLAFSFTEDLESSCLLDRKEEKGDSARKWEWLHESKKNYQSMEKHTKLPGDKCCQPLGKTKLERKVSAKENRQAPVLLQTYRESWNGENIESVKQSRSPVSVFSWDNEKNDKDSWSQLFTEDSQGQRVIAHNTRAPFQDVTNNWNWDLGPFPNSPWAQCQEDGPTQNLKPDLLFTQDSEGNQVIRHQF
Chain of UniProt Q9UNK9 (Q9UNK9 whole entry, looked up): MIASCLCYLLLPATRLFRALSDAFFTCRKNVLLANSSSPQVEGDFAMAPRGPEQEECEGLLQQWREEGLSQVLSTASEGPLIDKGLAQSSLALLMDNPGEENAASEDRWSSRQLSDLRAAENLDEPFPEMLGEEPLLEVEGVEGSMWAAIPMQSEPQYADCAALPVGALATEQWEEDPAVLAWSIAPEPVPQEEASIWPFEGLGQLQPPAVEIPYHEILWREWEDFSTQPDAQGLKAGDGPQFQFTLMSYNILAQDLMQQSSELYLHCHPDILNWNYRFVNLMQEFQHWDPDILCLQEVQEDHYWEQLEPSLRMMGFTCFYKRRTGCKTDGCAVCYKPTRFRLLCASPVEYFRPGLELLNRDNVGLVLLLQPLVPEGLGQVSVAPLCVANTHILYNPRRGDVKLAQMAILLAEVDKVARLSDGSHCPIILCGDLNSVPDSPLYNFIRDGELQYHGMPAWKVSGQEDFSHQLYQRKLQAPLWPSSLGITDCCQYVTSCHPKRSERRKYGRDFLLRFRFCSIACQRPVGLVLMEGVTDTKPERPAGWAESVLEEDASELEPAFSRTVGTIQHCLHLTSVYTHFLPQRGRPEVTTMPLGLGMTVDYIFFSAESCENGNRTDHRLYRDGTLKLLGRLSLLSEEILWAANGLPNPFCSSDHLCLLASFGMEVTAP
Chain of UniProt Q9H6S1 (Q9H6S1 whole entry, looked up): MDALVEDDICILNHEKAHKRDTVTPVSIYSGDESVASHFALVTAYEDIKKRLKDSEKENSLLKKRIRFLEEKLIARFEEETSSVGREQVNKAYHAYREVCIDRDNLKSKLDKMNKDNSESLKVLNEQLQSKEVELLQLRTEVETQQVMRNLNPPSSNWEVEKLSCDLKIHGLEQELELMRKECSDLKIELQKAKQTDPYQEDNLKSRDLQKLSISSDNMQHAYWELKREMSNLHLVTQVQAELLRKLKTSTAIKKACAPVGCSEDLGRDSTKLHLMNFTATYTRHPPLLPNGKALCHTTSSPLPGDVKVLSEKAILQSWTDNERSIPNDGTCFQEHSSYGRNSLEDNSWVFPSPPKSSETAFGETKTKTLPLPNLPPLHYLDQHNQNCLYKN
Chain of UniProt P24666 (P24666 whole entry, looked up): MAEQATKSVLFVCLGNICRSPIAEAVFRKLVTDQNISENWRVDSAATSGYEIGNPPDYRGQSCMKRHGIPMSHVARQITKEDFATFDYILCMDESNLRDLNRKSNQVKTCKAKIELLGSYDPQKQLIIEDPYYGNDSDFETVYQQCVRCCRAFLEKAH

Consider ANGEL1 (UniProt Q9UNK9), for which the log2 fold change is -0.121 in assay [1]; 0.591 (active) in assay [2]; -0.079 in [3]; 0.033 in [4]; 0.038 in assay [5]; -0.008 in [6].
With ABCA4 (UniProt P78363), the log2 fold change was -0.145 in assay [7]; -0.068 in assay [1]; -0.168 in assay [2]; 0.576 (active) in [8]; 0.033 in assay [9]; 0.23 in [10]. Further, the log2 fold change is 0.015 in assay [4]; 0.117 in [11]; -0.202 in [12]; -0.046 in assay [13]; -0.172 in [14]; -0.163 in assay [15]. Also, the log2 fold change in assay [6] was 0.015; in assay [16], -0.087.
For the target ADD1 isoform 4 (UniProt P35611), the log2 fold change in [2] was 0.098; in assay [8], 0.024; in assay [4], 0.03; in [13], -0.431; in assay [15], -0.001; in assay [6] it was -0.077. Moreover, in assay [16], the log2 fold change is 0.086.
Regarding BSCL2 isoform 4 (UniProt Q96G97), the log2 fold change in assay [17] is -0.073; in assay [8], -0.174; in assay [3], 0.179; in assay [18], -0.043; in assay [9], -0.124; in [10], 0.052. In addition, the log2 fold change in assay [4] is 0.199; in assay [19], 0.072; in assay [12], 0.093; in assay [13] it was -0.05; in [14], -0.004; in [15] it was 0. Besides, the log2 fold change in assay [5] is -0.006; in assay [6], -0.001; in [20] it was -0.005; in assay [16], -0.057.
Consider ARMC8 isoform 6 (UniProt Q8IUR7), for which the log2 fold change was 0.031 in assay [3]; 0.075 in assay [10]; -0.021 in assay [4]; 0.048 in [12]; -0.196 in assay [14]; 0.016 in [5]. Also, the log2 fold change in assay [6] was -0.004.
AZI2 (UniProt Q9H6S1): the log2 fold change in assay [7] was -0.091; in assay [1], 0.045; in assay [3], 0.047; in assay [10] it was 0.028; in assay [4] it was -0.023; in assay [11], -0.021. For the same target, the log2 fold change in assay [12] is -0.063; in assay [14], -0.041; in assay [5], 0.062; in assay [6] it was -0.001.
BRAF, A0A2R8Y8E0: the log2 fold change in assay [1] is -1.03 (active); in assay [2], -0.021; in assay [9], -0.078; in assay [10] it was -0.006; in [12], 0.047; in assay [14] it was -0.078.
On to AUNIP isoform 2 (UniProt Q9H7T9), for which the log2 fold change was 0.113 in assay [7]; 0.101 in assay [17]; 0.081 in [3]; 0.073 in assay [18]; 0.083 in assay [10]; -0.03 in assay [19]. Further, the values for the log2 fold change in [14], in assay [5] and in assay [20] were 0.013, -0.163 and -0.031, respectively.
With AKNA (UniProt Q7Z591), the log2 fold change in [7] is 0.079; in assay [17] it was -0.047; in assay [18], -0.02; in assay [10], 0.177; in assay [19], 0.015; in assay [14], 0.054.
In the case of ACVR1 (UniProt Q04771), the log2 fold change in assay [7] is -0.194; in [17], 0.011; in assay [8], 0.037; in assay [3], 0.015; in [18] it was 0.017; in assay [9], -0.149. For the same target, the log2 fold change in assay [10] is 0.031; in assay [11], -0.104; in assay [19] it was -0.2; in assay [13] it was 0.16; in assay [14] it was -0.036; in assay [15], 0.065. Also, the log2 fold change in assay [5] was -0.095; in [20] it was -0.111; in assay [16] it was 0.925 (active).
Turning to ACOX3 (UniProt O15254), the log2 fold change in [7] is 0.111; in [17], -0.192; in [2], -0.011; in [8] it was 0.039; in [3], 0.057; in [18], -0.009. For the same target, the log2 fold change in [9] was 0.184; in assay [10], -0.01; in assay [4] it was -0.035; in [11] it was -0.346; in assay [19] it was 0.028; in assay [12] it was -0.069. The log2 fold change was -0.113 in assay [13], 0.011 in assay [14], -0.129 in [5] and 0.044 in [6].
As to ACP1 (UniProt P24666), the log2 fold change in [7] is 0.007; in [17] it was 0.01; in [2] it was -0.123; in assay [8], 0.001; in [3], 0.071; in [18], -0.047. Besides, the log2 fold change in [9] was 0.039; in [10], 0.076; in [4] it was 0.12; in [11], 0.084; in [19] it was -0.102; in [12] it was -0.001. The log2 fold change in assay [13] is 0.03; in assay [14], -0.034; in assay [15], 0.077; in [5], 0.12; in assay [6], 0.167; in assay [20], 0.099. The log2 fold change in assay [16] is -0.061.
With BRD2 isoform 2 (UniProt P25440), the log2 fold change is 0.348 in assay [7]; 0.039 in assay [17]; 0.076 in assay [2]; -0.033 in assay [3]; 0.014 in assay [18]; -0.596 in assay [10]. The log2 fold change in [4] is -0.053; in assay [19], 1.76 (active); in assay [14] it was 0.104; in assay [15], 0.486; in assay [5] it was 0.115; in [6], 0.24. Moreover, the log2 fold change in [20] is -0.132; in [16], 0.129.
